Data on 24 molecules can be found in PubChem BioAssay (NCATS).

SMILES strings stand for the structures. Records with an inconclusive call do not appear. Entries that show only a call come without a potency. The source made the active and inactive calls. Unless noted, the call rests on the fitted dose curve; in most records, active means well fitted curve in the direction sought with a large enough effect; inconclusive means small, poorly fitted or top-dose-only effect, or another doubt; inactive means no such curve, though single readings can be large; an effect the other way counts as inactive or inconclusive.

Chain of Ubiquitin carboxyl-terminal hydrolase 1 (Homo sapiens) (O94782 whole entry, looked up): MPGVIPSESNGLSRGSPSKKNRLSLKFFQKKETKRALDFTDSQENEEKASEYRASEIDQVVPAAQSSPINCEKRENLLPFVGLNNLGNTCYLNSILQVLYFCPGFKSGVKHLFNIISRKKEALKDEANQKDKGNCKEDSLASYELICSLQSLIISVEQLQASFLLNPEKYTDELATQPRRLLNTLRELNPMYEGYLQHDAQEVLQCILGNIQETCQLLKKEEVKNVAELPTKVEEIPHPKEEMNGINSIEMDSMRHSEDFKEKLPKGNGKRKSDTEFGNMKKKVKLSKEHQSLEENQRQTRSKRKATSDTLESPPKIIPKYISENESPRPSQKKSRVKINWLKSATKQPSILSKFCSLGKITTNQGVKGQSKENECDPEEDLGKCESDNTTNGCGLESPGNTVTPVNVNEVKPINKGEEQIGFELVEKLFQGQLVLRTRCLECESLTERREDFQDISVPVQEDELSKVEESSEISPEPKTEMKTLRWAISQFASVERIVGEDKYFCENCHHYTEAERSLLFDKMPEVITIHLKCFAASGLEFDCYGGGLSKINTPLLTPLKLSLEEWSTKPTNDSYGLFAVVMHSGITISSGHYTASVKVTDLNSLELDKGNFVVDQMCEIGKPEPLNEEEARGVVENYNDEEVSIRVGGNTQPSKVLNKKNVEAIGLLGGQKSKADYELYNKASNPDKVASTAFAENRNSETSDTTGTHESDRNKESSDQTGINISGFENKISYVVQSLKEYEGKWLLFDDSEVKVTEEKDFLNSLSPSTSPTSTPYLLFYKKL
Chain of phosphoglycerate mutase (Leishmania major) (Q4Q090 1-553): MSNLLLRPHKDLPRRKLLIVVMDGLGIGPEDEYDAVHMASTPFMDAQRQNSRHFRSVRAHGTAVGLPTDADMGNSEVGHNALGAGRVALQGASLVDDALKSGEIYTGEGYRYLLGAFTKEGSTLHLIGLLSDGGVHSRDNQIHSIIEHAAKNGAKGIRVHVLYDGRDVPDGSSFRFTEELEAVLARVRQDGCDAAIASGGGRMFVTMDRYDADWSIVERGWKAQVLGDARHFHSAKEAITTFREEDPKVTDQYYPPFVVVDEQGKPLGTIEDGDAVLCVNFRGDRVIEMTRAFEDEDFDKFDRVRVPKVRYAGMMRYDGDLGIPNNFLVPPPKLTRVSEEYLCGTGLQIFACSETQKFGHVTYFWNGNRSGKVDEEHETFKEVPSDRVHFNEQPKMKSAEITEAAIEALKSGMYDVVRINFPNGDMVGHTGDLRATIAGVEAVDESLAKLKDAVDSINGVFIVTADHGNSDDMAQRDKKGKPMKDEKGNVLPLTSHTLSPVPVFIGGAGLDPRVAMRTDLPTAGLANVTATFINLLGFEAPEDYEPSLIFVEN

The first experiment concerns the target phosphoglycerate mutase (Leishmania major) (UniProt Q4Q090). In words: qHTS Validation Assay to Find Inhibitors of Phosphoglycerate Mutase (AID 504548).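 Further: end-point luminescence from Kinase-GloPlus after the PGAM reaction.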 The note with it: biochemical enzyme activity; series mostly up to 57.5 µM. The text has this:
NIH Molecular Libraries Probe Production Network [MLPCN]
(§1) NIH Chemical Genomics Center [NCGC]
PI Name: Malcolm Walkinshaw, University of Edinburgh
Several species of the Trypanosomatidae family of parasitic protozoans cause a spectrum of diseases throughout the tropical and subtropical world. Sleeping sickness, caused by two subspecies of Trypanosoma brucei, is endemic to areas of sub-Saharan Africa, while Chagas disease, a manifestation of Trypanosoma cruzi infection, is prevalent throughout Central and South America. In addition, many species of Leishmania are responsible for a range of cutaneous and visceral diseases, causing ulcers, destructive lesions and kalaazar, a lethal infection of the viscera. Collectively, these organisms infect 30 million people worldwide (~500 million live in endemic areas), and account for ~130,000 deaths annually. Given their debilitating and prevalent nature, trypanosomatid parasites impose a heavy medical, economic and social burden on entire populations, primarily in the developing world. The problem is further exacerbated by the fact that existing treatments have progressed little in the past 50 years, and current drugs show high toxicity and poor efficacy.
Blood-stream stages of T. brucei are entirely dependent on glycolysis as a source of ATP, and the tricarboxylic acid cycle and oxidative phosphorylation are both repressed. Glycolysis in axenically cultured T. cruzi, representing the intracellular pathogenic stage, is also essential for these parasites. […] Previous studies have shown that the glycolytic enzyme, phosphoglycerate mutase (PGAM), is a viable target for drugs to kill these parasites. […]
Briefly, 3ul of substrate buffer (all columns) are dispensed into Greiner white solid bottom 1536-well assay plates. […] Kinase-GloPlus reagent is added (2ul) and plates incubated for 10 minutes, before being transferred to a ViewLux high-throughput CCD imager (PerkinElmer) wherein single end-point measurements of luminescence are acquired using a clear filter. […]
Take `CN[C@H](CC(C)C)C(=O)N[C@H]1C(=O)N[C@@H](CC(N)=O)C(=O)N[C@@H]2C(=O)N[C@H]3C(=O)N[C@H](C(=O)N[C@H](C(=O)O)c4cc(O)cc(O)c4-c4cc3ccc4O)[C@H](O)c3ccc(c(Cl)c3)Oc3cc2cc(c3O[C@@H]2O[C@H](CO)[C@@H](O)[C@H](O)[C@@H]2O[C@H]2C[C@](C)(N)[C@H](O)[C@H](C)O2)Oc2ccc(cc2Cl)[C@H]1O`: the molecule was classed as inactive.

Regarding `O=c1[nH]c(=O)n([C@H]2C[C@@H](O)[C@@H](CO)O2)cc1C=CBr`, the outcome was inactive.

For the molecule `COc1ccc2cc([S+]([O-])Cc3ncc(C)c(OC)c3C)nc2c1`, the result was inactive.

A further experiment has as its target Ubiquitin carboxyl-terminal hydrolase 1 (Homo sapiens) (UniProt O94782). Nature of the experiment: Inhibitors of USP1/UAF1: Pilot qHTS (AID 504865).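 Further: rhodamine fluorescence freed from ubiquitin-rhodamine substrate followed over time; top concentration of the series differs between compounds; nearly all actives have a fitted effect of over 35% in size.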 The note with it: purified USP1/UAF1, Ub-rhodamine cleavage fluorescence; series mostly up to 114 µM. A digest of the protocol: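 USP1/UAF1 complex at 1 nM preincubated 15 min at room temperature with compound, then Ub-Rho substrate added at 150 nM final. Fluorescence (480/540 nm) read kinetically in 50 mM HEPES pH 7.8, 0.5 mM EDTA, 1 mM TCEP, 0.1 mg/ml BSA, 0.01% Tween-20.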
A general note: In qHTS, concentration-response curves come from the screen itself.
For the molecule `CN(C)CC[C@H](c1ccc(Cl)cc1)c1ccccn1`, the outcome was inactive.

For `COc1ccc2c(c1OC)C(=O)OC2[C@H]1c2c(cc3c(c2OC)OCO3)CCN1C` (stereo partly drawn), the molecule was classed as inactive.

As for `CCN1CCN(C(=O)N[C@H](C(=O)N[C@@H]2C(=O)N3C(C(=O)O)=C(CSc4nnnn4C)CS[C@@H]23)c2ccc(O)cc2)C(=O)C1=O`, the molecule was called inactive.

With `Cc1ccc(O)c(C(CCN(C(C)C)C(C)C)c2ccccc2)c1` (stereo not drawn), the result was inactive.

On to `OCC(O)C(O)C(O)CO` (stereo not drawn), for which the molecule was classed as inactive.

In the case of `Cc1cc(O)c2c(c1)C(=O)c1cccc(O)c1C2=O`, the molecule was called inactive.

In the case of `COc1ccc(C(C)=O)c(O)c1`, the call was inactive.

As for `COc1ccc([C@@H]2CNC(=O)C2)cc1OC1CCCC1`, the call was inactive.

`c1coc(CNc2ncnc3nc[nH]c23)c1`: the call was inactive.

With `Nc1nc2c(c(=O)[nH]1)N(C=O)[C@H](CNc1ccc(C(=O)N[C@@H](CCC(=O)O)C(=O)O)cc1)CN2`, the result was inactive.

As for `CCOC(=O)C1=C(C)NC(=S)NC1c1cccc(O)c1` (stereo not drawn), the outcome was inactive.

`C[C@@]12C(=O)OC(=O)[C@@]1(C)C1CCC2O1`: the result was inactive.

Take `O=c1[nH]c(=O)n([C@H]2C[C@@H](O)[C@@H](CO)O2)cc1C=CBr`: the result was inactive.

Take `CN(N=O)C(=O)N[C@H]1C(O)OC(CO)[C@@H](O)[C@H]1O` (stereo partly drawn): the molecule was called inactive.

Regarding `O=C(O)C=Cc1ccc(Cn2ccnc2)cc1`, the molecule was classed as inactive.

Test system in another experiment: not listed separately
Nature of the experiment: qHTS for Inhibitors of ATXN expression: Validation of Cytotoxic Assay (AID 588349). The note with it: cytotoxicity counter-screen for ATXN expression inhibitors, cell viability; series mostly up to 57.1 µM. Summed up: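 Read-out: ATP-based luminescence (CellTiter Glo) reflecting viability of HEK293 cells after 72 hr incubation at 37 degrees C with a concentration series of each compound.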
Regarding `CN[C@H](CC(C)C)C(=O)N[C@H]1C(=O)N[C@@H](CC(N)=O)C(=O)N[C@@H]2C(=O)N[C@H]3C(=O)N[C@H](C(=O)N[C@H](C(=O)O)c4cc(O)cc(O)c4-c4cc3ccc4O)[C@H](O)c3ccc(c(Cl)c3)Oc3cc2cc(c3O[C@@H]2O[C@H](CO)[C@@H](O)[C@H](O)[C@@H]2O[C@H]2C[C@](C)(N)[C@H](O)[C@H](C)O2)Oc2ccc(cc2Cl)[C@H]1O`, the result was inactive.

As for `O=c1[nH]c(=O)n([C@H]2C[C@@H](O)[C@@H](CO)O2)cc1C=CBr`, the outcome was inactive.

Regarding `COc1ccc2cc([S+]([O-])Cc3ncc(C)c(OC)c3C)nc2c1`, the result was inactive.

Test system in another experiment: not listed separately
Nature of the experiment: qHTS for Inhibitors of ATXN expression: Validation (AID 588378). Further: nearly all actives have a fitted effect of over 75% in size. The note with it: cell-based ATXN2 expression reporter assay, luminescence; series mostly up to 57.1 µM. A digest of the protocol: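 HEK293 cells carrying ATXN2-firefly luciferase reporter, treated with compound 24 h at 37 °C. Viability read first by CellTiter-Fluor (405/525 nm), then reporter expression by Bright-Glo luminescence; controls were a known ATXN2 expression inhibitor and a luciferase inhibitor.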
With `CN[C@H](CC(C)C)C(=O)N[C@H]1C(=O)N[C@@H](CC(N)=O)C(=O)N[C@@H]2C(=O)N[C@H]3C(=O)N[C@H](C(=O)N[C@H](C(=O)O)c4cc(O)cc(O)c4-c4cc3ccc4O)[C@H](O)c3ccc(c(Cl)c3)Oc3cc2cc(c3O[C@@H]2O[C@H](CO)[C@@H](O)[C@H](O)[C@@H]2O[C@H]2C[C@](C)(N)[C@H](O)[C@H](C)O2)Oc2ccc(cc2Cl)[C@H]1O`, the result was inactive.

As to `O=c1[nH]c(=O)n([C@H]2C[C@@H](O)[C@@H](CO)O2)cc1C=CBr`, the call was inactive.

Consider `COc1ccc2cc([S+]([O-])Cc3ncc(C)c(OC)c3C)nc2c1`, for which the molecule was classed as inactive.

The target in another experiment is DNA dC->dU-editing enzyme APOBEC-3G (Homo sapiens) (UniProt Q9HC16). In words: qHTS for inhibitors of Vif-A3G interactions: Validation (AID 588379). The note with it: Vif-A3G protein interaction assay; series mostly up to 46.1 µM. Summed up: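 HeLa cells stably expressing Vif and A3G-eYFP, 700 cells/well, incubated overnight at 37 deg C, then exposed to compound overnight at 37 deg C. Inhibition of Vif-mediated degradation read as increased yellow fluorescence (Ex 488/Em 500-530) by laser-scanning cytometry.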
Chain of DNA dC->dU-editing enzyme APOBEC-3G (Homo sapiens) (Q9HC16 whole entry, looked up): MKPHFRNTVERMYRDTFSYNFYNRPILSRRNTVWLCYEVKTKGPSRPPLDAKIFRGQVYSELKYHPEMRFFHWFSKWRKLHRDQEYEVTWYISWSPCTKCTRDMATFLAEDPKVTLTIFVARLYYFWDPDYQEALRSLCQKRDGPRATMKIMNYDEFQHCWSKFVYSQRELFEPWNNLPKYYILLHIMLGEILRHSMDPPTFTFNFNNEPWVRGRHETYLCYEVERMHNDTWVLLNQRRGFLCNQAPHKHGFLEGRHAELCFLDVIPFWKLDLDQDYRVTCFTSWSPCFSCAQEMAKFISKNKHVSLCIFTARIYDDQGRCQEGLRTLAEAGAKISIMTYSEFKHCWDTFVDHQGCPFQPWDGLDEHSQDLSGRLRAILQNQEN
Consider `COc1cc2c(cc1O)CCC1C2CC[C@@]2(C)C1CC[C@@H]2O` (stereo partly drawn), for which the result was inactive.

Turning to `COc1cc2ncnc(Nc3cccc(Br)c3)c2cc1OC`, the molecule was classed as inactive.

In the case of `CC(C)[C@H](CO)Nc1nc(Nc2cccc(Cl)c2)c2ncn(C(C)C)c2n1`, the molecule was called inactive.

For `Cc1cc(O)c2c(c1)C(=O)c1cccc(O)c1C2=O`, the molecule was called inactive.

As for `COc1ccc([C@@H]2CNC(=O)C2)cc1OC1CCCC1`, the result was inactive.

Turning to `c1coc(CNc2ncnc3nc[nH]c23)c1`, the molecule was classed as inactive.

In the case of `CCOC(=O)C1=C(C)NC(=S)NC1c1cccc(O)c1` (stereo not drawn), the outcome was inactive.

Take `CC(Oc1ccc(O)cc1)(P(=O)(O)O)P(=O)(O)O`: the result was inactive.

Turning to `CN(N=O)C(=O)N[C@H]1C(O)OC(CO)[C@@H](O)[C@H]1O` (stereo partly drawn), the molecule was classed as inactive.

Turning to `O=c1c(O)c(-c2ccc(O)c(O)c2)oc2cc(O)ccc12`, the molecule was classed as inactive.

Regarding `O=C(O)C=Cc1ccc(Cn2ccnc2)cc1`, the molecule was classed as inactive.

The target in the next experiment is Estrogen receptor (Homo sapiens) (UniProt P03372). Nature of the experiment: qHTS assay for small molecule antagonists of estrogen receptor alpha signaling (AID 588513; active means well fitted curve in the direction sought with a large enough effect in the signal ratio, with a control signal flat, not every such curve was filed as active; the % refers to the signal ratio; further: potency means the concentration at half of the fitted maximal effect). The settings on record: ER-alpha-UAS-bla HEK293, beta-lactamase ratio, antagonist mode; series mostly up to 76.9 µM.
Chain of Estrogen receptor (Homo sapiens) (P03372 whole entry, looked up): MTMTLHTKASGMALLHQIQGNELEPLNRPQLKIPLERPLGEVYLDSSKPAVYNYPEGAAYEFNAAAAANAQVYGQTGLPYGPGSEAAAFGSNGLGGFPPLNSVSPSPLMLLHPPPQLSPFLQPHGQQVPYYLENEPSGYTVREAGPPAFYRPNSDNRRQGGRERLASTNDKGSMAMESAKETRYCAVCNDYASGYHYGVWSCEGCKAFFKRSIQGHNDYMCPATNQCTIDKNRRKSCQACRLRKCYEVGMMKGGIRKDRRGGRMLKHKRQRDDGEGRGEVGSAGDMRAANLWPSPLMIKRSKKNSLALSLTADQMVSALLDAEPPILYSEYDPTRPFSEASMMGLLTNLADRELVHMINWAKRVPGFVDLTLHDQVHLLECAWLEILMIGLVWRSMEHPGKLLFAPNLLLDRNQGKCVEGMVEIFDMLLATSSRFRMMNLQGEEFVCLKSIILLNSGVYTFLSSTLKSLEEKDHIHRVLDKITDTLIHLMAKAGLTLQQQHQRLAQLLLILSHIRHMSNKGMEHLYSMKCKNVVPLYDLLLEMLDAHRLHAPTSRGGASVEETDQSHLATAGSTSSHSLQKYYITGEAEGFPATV
Source text: as §1
U.S. Environmental Protection Agency [EPA]
National Institutes of Environmental Health Sciences [NIEHS]
National Toxicology Program [NTP]
Estrogen receptor alpha (ER-alpha) is an important member of nuclear hormone receptors. ER-alpha plays important role in breast cancer as well as in other women's health issues. The majority of breast cancers is estrogen receptor (ER) positive and depends on estrogen for growth. There is also growing concern for some of environmental chemicals which may contribute the increasing the incidence of breast cancer. Therefore, it is important to understand the effect of environmental chemicals in ER-alpha signaling pathway.
NCGC Assay Protocol Summary
Using a beta-lactamase reporter-gene under control of the ER response element, a cell-based assay [ER-alpha-UAS-bla GripTiteTM cell-Based Assay from Invitrogen] was used to measure ER-alpha signaling pathway in antagonist mode. ER-alpha-UAS-bla-GripTite HEK 293 cells were used with assay medium containing 2% charcoal/dextran treated FBS, 0.1 mM NEAA and 1 mM sodium pyruvate. Cells were cultured in this assay medium overnight in the flasks before the assay. The assay was performed in clear bottom black Greiner 1536-well plates. 17-beta-estradiol was used as a positive control in the screen. Library compounds were measured for their ability to inhibit the reporter gene activity. Compounds were screened in a titration series in 1536-well format. […] Data was normalized relative to 17-beta-estradiol control (0.5nM, 100%), and DMSO only wells (basal, 0%). Concentration-response titration points for each compound were fitted to the Hill equation yielding concentrations of half-maximal inhibition (IC50) and maximal response (efficacy) values.
qHTS protocol for ER-alpha beta-lactamase assay in antagonist mode
[Step] [Parameter] [Value] [Description]
1. Reagent; 5 uL; 5000 cells/well
2. Incubation; 37 C for 4 hrs
- Dose response, Start 38uM, 1:2 dilutions with duplicates […]
9. Detection; Fluorescence; Envision plate reader or Acumen plate reader
On to `CC(C=CC1=C(C)CCCC1(C)C)=CC=CC(C)=CC(=O)Nc1ccc(O)cc1`, for which the Potency is 31.6 µM [inhibitor] (active).

Take `Cc1cc(O)c2c(c1)C(=O)c1cccc(O)c1C2=O`: the Potency entry was “inactive”.

On to `OC[C@@H](O)[C@@H](O)[C@H](O)[C@@H](O)CO`, for which the Potency result is “inactive”.
